The campaign covered roughly 310,000 compounds. About 14,000 (4.5%) showed an effect of 50% or more. Effects have a minus sign here. Only a selection was taken, and strong results are over-represented in it overall.
These compounds were tested against human ether-à-go-go-related gene (hERG) potassium channel (human, UniProt Q12809) (assay: primary screen, population patch clamp on CHO cells stably expressing hERG; higher = less effect of the substance).
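Also: peak tail current of the secondary pulse compared with the same well before compound.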

Chain of human ether-à-go-go-related gene (hERG) potassium channel (Q12809 whole entry, looked up): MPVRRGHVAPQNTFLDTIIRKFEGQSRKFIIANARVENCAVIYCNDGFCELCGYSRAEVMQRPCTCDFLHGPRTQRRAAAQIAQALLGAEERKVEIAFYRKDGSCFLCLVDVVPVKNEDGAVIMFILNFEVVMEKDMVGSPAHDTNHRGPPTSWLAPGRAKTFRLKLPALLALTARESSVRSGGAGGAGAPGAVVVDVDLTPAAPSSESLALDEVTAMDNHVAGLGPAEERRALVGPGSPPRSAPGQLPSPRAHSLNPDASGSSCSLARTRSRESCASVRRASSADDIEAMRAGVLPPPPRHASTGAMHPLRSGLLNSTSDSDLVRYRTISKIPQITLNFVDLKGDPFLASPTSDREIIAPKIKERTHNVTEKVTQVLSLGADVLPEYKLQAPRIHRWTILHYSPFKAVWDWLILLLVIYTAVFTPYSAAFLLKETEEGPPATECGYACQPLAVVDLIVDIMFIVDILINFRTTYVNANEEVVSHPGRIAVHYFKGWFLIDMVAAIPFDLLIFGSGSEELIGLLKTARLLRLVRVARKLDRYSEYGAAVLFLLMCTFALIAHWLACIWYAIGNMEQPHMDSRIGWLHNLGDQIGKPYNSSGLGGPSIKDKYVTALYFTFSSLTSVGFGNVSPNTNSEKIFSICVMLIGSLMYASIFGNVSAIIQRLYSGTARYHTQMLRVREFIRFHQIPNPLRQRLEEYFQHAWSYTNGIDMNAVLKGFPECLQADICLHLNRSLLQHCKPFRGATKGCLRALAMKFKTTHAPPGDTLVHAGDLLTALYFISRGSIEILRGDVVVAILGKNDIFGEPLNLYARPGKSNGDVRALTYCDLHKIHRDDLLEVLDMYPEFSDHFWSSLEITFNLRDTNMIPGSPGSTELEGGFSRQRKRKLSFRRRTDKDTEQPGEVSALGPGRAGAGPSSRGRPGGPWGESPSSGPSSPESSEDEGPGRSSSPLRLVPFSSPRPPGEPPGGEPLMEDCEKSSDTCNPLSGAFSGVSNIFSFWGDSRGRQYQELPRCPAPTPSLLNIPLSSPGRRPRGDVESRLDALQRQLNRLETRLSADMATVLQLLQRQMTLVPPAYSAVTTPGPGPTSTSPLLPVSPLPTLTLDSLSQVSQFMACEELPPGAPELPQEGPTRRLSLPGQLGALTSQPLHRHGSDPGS

| SMILES | hERG current change (%, negative = inhibition) at 10uM |
| --- | --- |
| COc1cc(C(=O)OCC(=O)Nc2cccc(S(=O)(=O)N3CCOCC3)c2)ccc1OCC(C)C | 18.3% |
| COc1ccc(/C=N/NC(=O)c2cccc(OC(F)(F)C(F)F)c2)c(OC)c1OC | -3.77% |
| COC(=O)C1CCN(Cc2cn(-c3ccccc3)nc2-c2ccc3c(c2)OCO3)CC1 | -33.7% |
| COc1ccc(C(=O)NCC(=O)OCC(=O)c2ccc3c(c2)NC(=O)CO3)cc1 | -65.1% |
| CCOC(=O)c1c(NC(=S)Nc2ccccc2)sc2c1CCCCC2 | 17.3% |
| O=C(Nc1nc2c(F)cccc2s1)C1CC1 | -8.38% |
| CC(C)CCNC(=O)C(c1ccco1)N(CCCO)C(=O)Cn1nnc(-c2ccc(F)cc2)n1 (stereo not shown) | -20.2% |
| COc1ccc(CCNC(=O)C2CC3Cn4c(nc5ccccc54)C3N2C)cc1 (stereo not shown) | -8.64% |
| Cc1ccc(S(=O)(=O)N/N=c2\oc3ccccc3cc2C(=O)Nc2cccc(C)c2)cc1 | -68.1% |
| CCOc1ccc(CN2CCN(CC3=Cc4cccc(OC)c4OC3)CC2CCO)cc1 (stereo not shown) | -83.4% |
| CC(C(N)=O)N1CC(c2ccc(Cl)cc2)CC1=O (stereo not shown) | -10.8% |
| O=C(c1ccccc1)N1CCN(CC(O)COc2ccc(Br)cc2)CC1 (stereo not shown) | -64.9% |
| COc1ccc(CNC(=O)c2cc(-c3ccccc3O)n[nH]2)cc1 | 5.51% |
| COc1ccccc1CNC(=O)CCC(=O)N1C[C@H]2C[C@@H](C1)c1cccc(=O)n1C2 | -5.65% |
| COc1ccc(N(C(=O)c2ccco2)C(C(=O)NC2CCCC2)c2ccncc2)cc1OC (stereo not shown) | 5.24% |
| CCCCCn1c(CN2CCN(C(=O)c3ccco3)CC2)nc2c1c(=O)n(C)c(=O)n2C | -60.5% |
| Cc1cccc(NC(=O)CCN2CCC(C(N)=O)CC2)c1 | 9.57% |
| C=CCn1cc(C(=O)OC)c(=O)c2cc(S(=O)(=O)N3CCCCCC3)ccc21 | -0.223% |
| CCc1cc(=O)oc2c3c(cc(OCC(=O)NCc4ccncc4)c12)OC(C)(C)CC3 | -34.4% |
| COc1ccc(CCNC(=O)c2ccc3c(c2)NC(=O)C(CSCc2cc(C)ccc2C)N3)cc1OC (stereo not shown) | 12.2% |
| CCOc1ccc(CN2CCN(Cc3c[nH]c4ccccc34)CC2)cc1.O=C(O)C(=O)O | -84.4% |
| CCCCn1c(C)c(C(=O)OCC)c2c(CN3CCOCC3)c(O)ccc21 | -55.9% |

| SMILES | hERG current change (%, negative = inhibition) at 10uM |
| --- | --- |
| C=CCc1ccc(OCC(O)CO)c(OC)c1 (stereo not shown) | 11.6% |
| C#Cc1ccc(CN2CCC(Oc3ccc(C(=O)NCc4ccccn4)cc3)CC2)cc1 | -25% |
| COc1cccc(/C=N/NC(=O)c2cccc([N+](=O)[O-])c2)c1OS(=O)(=O)c1ccccc1 | -16.2% |
| NC(=O)Nc1ccc(Oc2c(F)c(F)c(F)c(F)c2F)cc1 | -11.5% |
| O=S(=O)(Nc1ccc(-n2cnnn2)cc1)c1ccc(Cl)cc1 | -18.2% |
| CCOC(=O)c1cnc2c(Cl)cccc2c1NCCN(C)C.Cl | -25.6% |
| CC(Sc1nnnn1-c1ccccc1)C(=O)Nc1ccc(Cl)cn1 (stereo not shown) | -54.2% |
| CCOC(=O)C(C)Sc1nc2c(c(=O)[nH]c(=O)n2C)n1C/C=C(/C)Cl (stereo not shown) | -72.8% |
| CCCN(Cc1nc(-c2ccc(Cl)cc2)no1)CC1CCCO1 (stereo not shown) | -8.15% |
| COc1ccc(CNC(=S)N/N=C(/C)c2ccccc2)cc1 | -6.47% |
| Cc1ccc(CNC(=O)c2ccc(N3CCc4ccccc43)c([N+](=O)[O-])c2)cc1 | 3.31% |
| Cn1c(CCN2CCOCC2)nc2cc(NC(=O)COc3ccccc3)ccc21 | -15.1% |
| O=C(Nc1cccc(Cl)c1)C1CCN(C(=O)c2cccs2)CC1 | -16.8% |
| Br.c1ccc(-c2cc3n(c2)CCc2ccccc2-3)cc1 | 4.17% |
| N#CCOC(=O)C1CSC2(c3ccc(Br)cc3)CCC(=O)N12 (stereo not shown) | 8.43% |
| Cc1ccc(C)c(NC(=O)CN(C)C(=O)CN2C(=O)C3CCCCC3C2=O)c1 (stereo not shown) | 10% |
| COc1ccc(CCNC(=O)c2cc3c(=O)n4ccccc4nc3n(C3CCCCC3)c2=N)cc1 | -81.3% |
| c1ccc(-c2[nH]ncc2CN2CCN(Cc3ccc4c(c3)OCO4)CC2)cc1 | -37.9% |
| CCn1cc(CN2CCC(C(=O)Nc3ccc(Oc4ccccc4)nc3)CC2)cn1 | -30.3% |
| CSc1nc(N(C)C)c2ccccc2n1 | -19% |
| NC(=O)C1CCN(C(=O)Cc2ccc(-c3ccccc3)cc2)CC1 | 1.65% |
| O=C(Nc1ccc(CN2CCOCC2)cc1)c1ccc(Br)o1 | 1.56% |

| SMILES | hERG current change (%, negative = inhibition) at 10uM |
| --- | --- |
| CCCCCc1cc(=O)oc2c(C(CCN(CC)CC)c3ccc(N(C)C)cc3)c(OC)cc(OC)c12 (stereo not shown) | -33.6% |
| COc1ccc(CN2C3CCCC2CC(NC(=O)/C=C/c2ccccc2)C3)cc1 (stereo not shown) | -88% |
| O=S1(=O)CCN(Cc2ccccc2Cl)CC1 | -11.1% |
| COC(=O)c1sccc1-n1cc(C#N)c(=O)n(C)c1=O | 17.9% |
| CCOC(=O)C1CCN(/C=C2/C(=O)NC(=S)N(c3cccc(OC)c3)C2=O)CC1 | 19.4% |
| O=CN1CCN(C(=O)Cc2ccc([N+](=O)[O-])cc2)CC1 | -25.6% |
| CCOC(=O)Cc1csc(NC(=O)c2cc(OC)cc(OC)c2)n1 | -10.6% |
| CN1CCN(CCCNC(=O)c2ccc3c(c2)N(Cc2ccccc2)CCS3)CC1 | -23.6% |
| CCC1(c2ccc(F)cc2)NC(=O)N(CC(=O)N2CC(=O)Nc3ccccc32)C1=O (stereo not shown) | -5.52% |
| CCOC(=O)c1cnn(CCOC(=O)C(C)(C)C)c1NC(=O)C(C)(C)C | 12.8% |
| Cc1ccc(S(=O)(=O)N(CC(O)CN2CCCCC2)c2cccc([N+](=O)[O-])c2)cc1 (stereo not shown) | -78.8% |
| O=C1NC(=O)N(c2ccccc2)C1=O | 19.9% |
| FC(F)Oc1ccc(NC(=S)NCc2nc3ccccc3[nH]2)cc1 | -79.2% |
| Cl.N=c1c2c(n(Cc3ccc(Cl)c(Cl)c3)c3c1CCC3)CCCC2 | -15.8% |
| CCn1c(CSc2nncn2-c2ccc(OC)cc2)nc2cc(S(=O)(=O)N(C)C)ccc21 | -14.5% |
| O=C(c1ccccc1)N1CCC(c2nc(-c3ccc(S(=O)(=O)N4CCOCC4)cc3)no2)CC1 | -60.8% |
| CC1CC(c2ccccc2)n2nc(NC(=O)c3cccs3)nc2N1 (stereo not shown) | 16.6% |
| CC(C)CN(C(=O)COC(=O)CCSc1ccc(F)cc1)c1c(N)n(Cc2ccccc2)c(=O)[nH]c1=O | 10.1% |
| COC(=O)c1ccc(CN2CCN(CCC(C)C)C(CCO)C2)cc1 (stereo not shown) | -25.7% |
| Cc1ccc(-c2nc(CS(=O)CC(=O)NCCN(CC(C)C)CC(C)C)c(C)o2)cc1 (stereo not shown) | -19.4% |

From article PMC4336329 (PLoS ONE, 2015)
